Screening data as filed in PubChem.
An excerpt weighted towards active compounds, which were near 19% of everything screened.
DT40 TDP1 no CPT = qHTS for Inhibitors of human tyrosyl-DNA phosphodiesterase 1 (TDP1): qHTS in cells in absence of CPT; DT40 Tdp1-/- hTDP1 cells, no CPT, ATP luminescence, 48 h; Potency, µM (top dose mostly 46.2 µM), usual class: inhibitors; 420,000 tested, 15% active; AID 686978, 2013; further: nearly all actives have a fitted effect of over 55% in size
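Seeded 400 DT40-hTDP1 cells/well (vehicle DMSO, no 20 nM CPT); pinned compounds; ≥48 hr at 37 °C; CellTiter-Glo luminescence as viability measure.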
HT1080NT lethal = qHTS for induction of synthetic lethality in tumor cells producing 2HG: qHTS for the HT-1080-NT fibrosarcoma cell line; HT-1080-NT fibrosarcoma viability, CellTiter-Glo ATP luminescence, 48 h; Potency, µM (doses to about 46.1 µM), hits mostly cytotoxic; 360,000 tested, 1.6% active; AID 686970, 2013;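 further: NT is the 2HG producing partner of a matched IDH1 knockdown line; nearly all actives have a fitted effect of over 55% in size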
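A 48-hour cytotoxicity screen used HT-1080-NT cells plated 2 hours before compound delivery. ATP-based CellTiter-Glo luminescence measured viability, normalized to DMSO and no-cell controls.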
HT1080 IDH1KD tx = qHTS for induction of synthetic lethality in tumor cells producing 2HG: qHTS for the HT-1080-IDH1KD cell line; Potency, µM (titrated, usually from 46.1 µM), actives largely listed as cytotoxic; HT-1080 IDH1 knockdown viability, ATP luminescence, 48 h; 360,000 tested, 2% active
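After a 2 h attachment period, IDH1KD HT-1080 cells took pin-transferred compound for 48 h at 37 °C; ATP-based luminescence after 10 min room-temperature reagent incubation reported viability.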
IL1B secr inh = qHTS for Inhibitors of Inflammasome Signaling: IL-1-beta AlphaLISA Primary Screen; THP-1 LPS/ATP IL-1B secretion, AlphaLISA, 16 h; active compounds read low; 360,000 tested, 4.7% active; activity change, % at 57.5 µM; in the data active means activity change below about -50%; inconclusive means mostly about -30% to -49%
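Secreted IL-1B measured by AlphaLISA bead assay after 16 h compound exposure of THP-1 cells; compounds (final up to 57.5 uM) added 1 h before LPS (250 ng/mL) and ATP (1.25 mM) stimulation; lower signal means less secretion.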
TDP1 cell CPT = qHTS for Inhibitors of human tyrosyl-DNA phosphodiesterase 1 (TDP1): qHTS in cells in presence of CPT. 420,000 tested, 12% active. Potency, µM (titrated, usually from 46.2 µM), usual class: inhibitors. chicken DT40 Tdp1-/-;hTDP1 cells + 20 nM CPT, ATP luminescence, 48 h. AID 686979, 2013; further: nearly all actives have a fitted effect of over 55% in size
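Chicken DT40 Tdp1-/- cells complemented with human TDP1, 400 cells/well, exposed to compounds plus 20 nM camptothecin for at least 48 h at 37 C; viability read as ATP content by CellTiter-Glo luminescence.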
Numbers stand for hits. Unless noted, the call rests on the fitted dose curve; in most records, active means well fitted curve in the direction sought with a large enough effect; inconclusive means small, poorly fitted or top-dose-only effect, or another doubt; inactive means no such curve, though single readings can be large; an effect the other way counts as inactive or inconclusive.

For Cc1cccc(-c2nc3c4ccccc4nc(N4CCN(c5ccccc5F)CC4)n3n2)c1 the results were DT40 TDP1 no CPT inactive and TDP1 cell CPT inactive.
COc1cc(OC)cc(C(=O)n2cnnc2N)c1 was read as DT40 TDP1 no CPT inactive, HT1080NT lethal inactive, HT1080 IDH1KD tx inactive, IL1B secr inh inactive and TDP1 cell CPT inactive.
For O=C(/C=C/c1ccccc1)NCCSCc1ccc(Cl)cc1 the results were DT40 TDP1 no CPT inactive, HT1080NT lethal inactive, HT1080 IDH1KD tx inactive, IL1B secr inh inactive and TDP1 cell CPT inactive.
`O=C1c2ccccc2C(=O)c2c1cccc2N1CCOCC1` gave DT40 TDP1 no CPT inconclusive, HT1080NT lethal inactive, HT1080 IDH1KD tx inactive, IL1B secr inh -80.6 and TDP1 cell CPT inconclusive.
`COc1ccc(C(=O)Nc2nc3c(s2)CCc2cc(OC)ccc2-3)cc1` gave DT40 TDP1 no CPT 26µM and TDP1 cell CPT 23µM.
`O=C(C1CCCN(S(=O)(=O)c2ccc(Br)s2)C1)N1CCCCCC1` (stereo unspecified) gave DT40 TDP1 no CPT 14.6µM, HT1080NT lethal inactive, HT1080 IDH1KD tx inactive, IL1B secr inh inactive and TDP1 cell CPT 20.6µM.
Screening COc1ccc(/C=C/C(=O)c2ccc3ccccc3c2O)cc1CN1CCOCC1 returned DT40 TDP1 no CPT 18.4µM, HT1080NT lethal inactive, HT1080 IDH1KD tx inactive, IL1B secr inh -67.5 and TDP1 cell CPT inconclusive.
For CCOC(=O)CC1(C)Oc2cc(Cl)ccc2N1S(=O)(=O)c1ccc(C)cc1 (stereo unspecified) the results were DT40 TDP1 no CPT inconclusive, HT1080NT lethal inactive, HT1080 IDH1KD tx inactive, IL1B secr inh inactive and TDP1 cell CPT inconclusive.
Screening O=C(NN=C1CCCC1)c1ccccc1OCc1ccc(Cl)cc1 returned DT40 TDP1 no CPT inconclusive, HT1080NT lethal inactive, HT1080 IDH1KD tx inactive, IL1B secr inh inactive and TDP1 cell CPT inactive.
`O=C(NCCc1csc2nc(-c3ccc(F)cc3)nn12)c1ccco1` gave DT40 TDP1 no CPT 16.4µM and TDP1 cell CPT inconclusive.
`CCc1ccccc1NC(=O)Cn1nc(N2CCN(c3ccccc3OC)CC2)ccc1=O` gave DT40 TDP1 no CPT 13µM and TDP1 cell CPT inconclusive.
COC(=O)c1scc(-c2ccc(C)cc2)c1S(=O)(=O)N1CCN(c2ccccc2)CC1 was read as DT40 TDP1 no CPT 9.2µM and TDP1 cell CPT 12µM.
Cc1ccc(C)c(NC(=O)CSc2nc(=O)n(CCN3CCOCC3)c3c2CCCC3)c1 was read as DT40 TDP1 no CPT inactive, HT1080NT lethal inactive, HT1080 IDH1KD tx inactive, IL1B secr inh inactive and TDP1 cell CPT inactive.
`N#Cc1cc2cc3c(cc2nc1N1CCCCC1)OCCO3` gave DT40 TDP1 no CPT inconclusive, HT1080NT lethal inactive, HT1080 IDH1KD tx inactive, IL1B secr inh inactive and TDP1 cell CPT inconclusive.
Screening Cc1ccccc1Cc1c(C)nc2nc(SCC(=O)NCCCN3CCCCC3)nn2c1C returned DT40 TDP1 no CPT inactive, HT1080NT lethal inactive, HT1080 IDH1KD tx inactive, IL1B secr inh inactive and TDP1 cell CPT inactive.
Screening CC(C)[C@H](NC(=O)c1ccccc1F)C(=O)Nc1ccc(F)c(F)c1 returned DT40 TDP1 no CPT inactive, HT1080NT lethal inactive, HT1080 IDH1KD tx inactive, IL1B secr inh inactive and TDP1 cell CPT inactive.
CC(=O)c1ccc(NC(=O)CSc2ccc3nnc(-c4cccnc4)n3n2)cc1 was read as DT40 TDP1 no CPT inactive, HT1080NT lethal inactive, HT1080 IDH1KD tx inactive, IL1B secr inh inactive and TDP1 cell CPT inactive.
`COc1ccc(C2=C(C=C(C#N)C#N)C(c3ccccc3C)c3ccccc3O2)cc1OC` (stereo unspecified) gave DT40 TDP1 no CPT 21µM, HT1080NT lethal inactive, HT1080 IDH1KD tx inactive, IL1B secr inh inactive and TDP1 cell CPT inconclusive.
O=CNc1ccc(/C=C/c2ccnc3ccccc23)cc1 was read as DT40 TDP1 no CPT 14µM and TDP1 cell CPT 13µM.
`CCOC(=O)c1c(C)[nH]c(C)c1C(=O)COC(=O)c1cc2ccccc2cc1OC` gave DT40 TDP1 no CPT 23.1µM, HT1080NT lethal inactive, HT1080 IDH1KD tx inactive, IL1B secr inh inactive and TDP1 cell CPT inconclusive.
Screening COc1cc(NC(=O)c2cccs2)c(C(=O)OCC(=O)c2cc(C)n(-c3ccc(F)cc3)c2C)cc1OC returned DT40 TDP1 no CPT inconclusive, HT1080NT lethal inactive, HT1080 IDH1KD tx inactive, IL1B secr inh inactive and TDP1 cell CPT inactive.
For CCN(C(=O)CSc1nc2n[nH]c(C)c2c(=N)n1-c1ccc(Cl)c(C)c1)c1cccc(C)c1 the results were DT40 TDP1 no CPT 21µM, HT1080NT lethal inactive, HT1080 IDH1KD tx inactive, IL1B secr inh inconclusive and TDP1 cell CPT 18µM.
`CN1CCN(c2nc(-c3ccoc3)nc3ccccc23)CC1` gave DT40 TDP1 no CPT inactive and TDP1 cell CPT inactive.
CC(=O)Nc1ccc(S(=O)(=O)N(C)CC(=O)OC(C)C(=O)NC2(C#N)CCCCC2)cc1 (stereo unspecified) was read as DT40 TDP1 no CPT inactive, HT1080NT lethal inactive, HT1080 IDH1KD tx inactive, IL1B secr inh inactive and TDP1 cell CPT inactive.
Screening Cc1nn(-c2ccccc2)c(Cl)c1CN(C(=O)CCl)c1ccc(Cl)cc1 returned DT40 TDP1 no CPT 6.5µM, HT1080NT lethal 7.3µM, HT1080 IDH1KD tx 5.2µM, IL1B secr inh -113 and TDP1 cell CPT 7.3µM.
Cc1c(/C(O)=C2/C(=O)C(=O)N(CCN3CCOCC3)C2c2ccccn2)cnn1-c1ccccc1 (stereo unspecified) was read as DT40 TDP1 no CPT inactive, HT1080NT lethal inactive, HT1080 IDH1KD tx inactive, IL1B secr inh inactive and TDP1 cell CPT inactive.
Screening Cc1ccc(NC(=O)CSc2nc3n[nH]c(C)c3c(=N)n2-c2ccccc2C)cc1C returned DT40 TDP1 no CPT inconclusive and TDP1 cell CPT inactive.
Cc1cccc(CSc2nnnn2-c2ccccc2)c1 was read as DT40 TDP1 no CPT inactive, HT1080NT lethal inactive, HT1080 IDH1KD tx inactive, IL1B secr inh inactive and TDP1 cell CPT inconclusive.
For CS(=O)(=O)Nc1cccc(C2=NN(C(=O)c3ccco3)C(c3ccco3)C2)c1 (stereo unspecified) the results were DT40 TDP1 no CPT inconclusive, HT1080NT lethal inactive, HT1080 IDH1KD tx inactive, IL1B secr inh inactive and TDP1 cell CPT 16µM.
COc1ccc(CCn2c(C)cc3c(c2=O)C(c2ccc4c(c2)OCO4)C(C#N)=C(N)O3)cc1OC (stereo unspecified) was read as DT40 TDP1 no CPT 20.6µM, HT1080NT lethal inconclusive, HT1080 IDH1KD tx inconclusive, IL1B secr inh inconclusive and TDP1 cell CPT 13µM.
Cc1c([C@H]2[C@@H](CC#N)C2(C)C)c2ccccc2n1C was read as DT40 TDP1 no CPT inactive, HT1080NT lethal inactive, HT1080 IDH1KD tx inactive, IL1B secr inh inactive and TDP1 cell CPT inactive.
